3CLpro inhibitor = SARS-CoV 3CLpro protease inhibition | AID 1706 | recombinant SARS-CoV 3CLpro, quenched FRET peptide cleavage | inhibition, % at 6 µM | hit rate 0.14% among 290,000 | P0C6X7; in the data active = inhibition above about 12%
DUSP3 inh = blocks human VHR1 dual specificity phosphatase; inhibition, % at 13.3 µM; recombinant VHR phosphatase, pNPP absorbance; P51452; AID 1654; hit rate 0.52% among 290,000; in the data active = inhibition above about 50%
Target sequence (P51452 whole entry, looked up): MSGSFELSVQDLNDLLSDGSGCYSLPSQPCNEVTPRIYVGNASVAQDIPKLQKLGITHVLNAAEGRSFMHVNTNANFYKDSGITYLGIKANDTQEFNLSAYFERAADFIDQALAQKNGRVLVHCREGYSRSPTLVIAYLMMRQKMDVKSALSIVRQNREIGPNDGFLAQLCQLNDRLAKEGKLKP
CCHF vOTU inh = CCHFV vOTU protease inhibition; Pep-AMC fluorescence; inhibition, % at 11.5 µM; hit rate 0.55% among 370,000; AID 651958; in the data active = inhibition above about 30%; also: 0% = vehicle wells with enzyme and 100% = no enzyme wells
RecA intein inh = Mtb RecA intein splicing inhibition; cell-free RecA intein splicing, fluorescence; inhibition, % (no concentration beside the values); hit rate 0.75% among 290,000; in the data active = inhibition above about 30%;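 also: 0% = vehicle wells and 100% = reference inhibitor control wells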
An asterisk follows results filed as active; . = no result shown. Only some compounds are listed: those with a hit (about 1.5% of all), similar ones and a draw of the others.

SMILES	3CLpro inhibitor	DUSP3 inh	CCHF vOTU inh	RecA intein inh
COc1ccc(C(=O)NCc2cnn(C)c2C)cc1OC1CCN(C(C)C)CC1	-1	54*	8	-4
Cc1cccc(CCNS(=O)(=O)c2ccc3c(c2)oc(=O)n3C)c1	4	42	3	2
Cc1[nH]c2ccccc2c1/C=N/NC(=O)c1ccc(N)cc1	-2	58*	5	-1
CCC(C)OC(=O)c1cc(C)nc2c(Br)cc(Br)cc12 (stereo not given)	0	58*	12	1
CC(C)CC(C(=O)Nc1ccccc1)N1C(=O)C2C3C=CC(C3)C2C1=O (stereo not given)	2	26	16	-4
Cn1c(SCC(=O)NCC2CCCO2)nnc1-c1ccc(Cl)cc1 (stereo not given)	.	.	12	.
CCOC(=O)N/N=C\c1ccc(-c2cccc(C(F)(F)F)c2)o1	1	12	19	4
O=C(Nc1ccn(CCCN2CCC(N3CCOCC3)CC2)c(=O)n1)OCc1ccccc1	.	.	-9	.
Cc1nonc1OCCNCc1c(C(=O)N2CCCCCCC2)nc2ccc(Cl)cn12	3	26	-13	.
O=Cc1ccc(-c2ccccc2C(=O)O)o1	-2	-10	12	-1
COc1cccc(CNCc2ccc(OC)cc2OC)c1	-1	56*	5	1
CCOC(=O)c1nn(-c2ccccc2C)c(=O)c(C#N)c1C	1	23	16	19
COC(CN(C(=O)CCl)C(C(=O)NC1CCCC(C)C1C)c1ccc(C)cc1)OC (stereo not given)	-4	13	.	45*
COc1ccc(/C(O)=C2/C(=O)C(=O)N(CCCN(C)C)C2c2cccc(Cl)c2)cc1OC (stereo not given)	5	8	34*	0
COc1ccccc1Nc1ccc([N+](=O)[O-])cc1N	3	53*	10	-3
CCC1CCCCN1CCCNC(=O)C1CCCN(S(=O)(=O)N2CC(C)CC(C)C2)C1 (stereo not given)	-4	54*	9	1
COc1ccc2cc(C3(C)NC(=O)N(CC(=O)N4CCCCC4)C3=O)ccc2c1 (stereo not given)	.	.	-10	.
Cc1cc(=O)[nH]c(-c2ccc(C(F)(F)F)cc2)n1	0	10	-2	1
COc1ccc(CCNc2cc(C)[nH]c(=O)c2)cc1OC	3	60*	-18	0
Cn1c(=O)oc2cc(S(=O)(=O)NCCc3ccccc3)ccc21	0	57*	8	3
CC(=O)c1c(C)[nH]c(C(=O)COC(=O)c2ccc(Cl)nc2)c1C	.	.	1	.
CS/C(N)=N/N=C/c1cc(Br)cc(Br)c1O	1	-15	21	-1
CC(C)C(NC(=O)c1ccccc1)C(=O)OCC(=O)N1CCCC1 (stereo not given)	.	.	-7	.
O=C(NCc1ccccc1)c1nccnc1CO	-6	10	-1	0
COc1ccccc1N1CCN(C(=O)/C=C/c2ccccc2)CC1	2	53*	0	1
SMILES	3CLpro inhibitor	DUSP3 inh	CCHF vOTU inh	RecA intein inh
CCCCCCCCCC1(CC(=O)OCC)SCCN1C(N)=O (stereo not given)	.	.	26	.
O=C(Cn1c(=O)oc2ccccc21)N1CCN(c2ccc(N3CCOCC3)nn2)CC1	-2	54*	-32	-4
CC1(C(=O)Nc2cccc(Oc3ccccc3)c2)CCN1Cc1cc2ccccc2o1 (stereo not given)	.	.	2	.
CCC(=O)Oc1ccc(C(=O)Nc2cccc(C(=O)c3ccccc3)c2)cc1	2	29	-9	36*
Cc1cnnn1-c1ccc(C(=O)CCl)cc1	-5	35	-1	52*
NC(=S)N/N=C/c1ccccc1	3	19	3	3
CCOc1ccc(N2CC(C(=O)Nc3ccc(S(=O)(=O)N4CCCC4)cc3)CC2=O)cc1 (stereo not given)	1	55*	14	2
COc1ccc(NC(=O)c2ccc(NC(=O)CN(C)CC(=O)Nc3c(C)cccc3C)cc2)cc1	6	17	15	-1
Cc1noc(NS(=O)(=O)c2ccc(NC(=O)C(Cl)(Cl)Cl)cc2)c1C	-4	14	5	-5
O=C(c1ccc(OC2CCN(CCc3ccccc3)CC2)cc1)N1CCC(CO)CC1	-3	51*	20	1
COC(=O)C1(C)Cc2cc(OC(C)=O)c(OC(C)=O)cc2N1 (stereo not given)	0	21	.	61*
CCCN1CCN(C(=O)c2oc3c(Cl)cccc3c2C)CC1	-5	56*	3	.
NC(=O)NC(CC(=O)NCCc1ccccn1)c1ccccc1Cl (stereo not given)	4	53*	13	2
O=C(NCc1ccc2c(c1)OCO2)c1ccccc1Cl	.	.	1	-2
CCOc1cc(/C=C2\C(=O)N(c3cccc(C(=O)O)c3)N=C2C(F)(F)F)ccc1OCC(=O)Nc1ccccc1OC	6	-13	.	33*
Cc1ccc(C(=O)c2ccc([N+](=O)[O-])cc2)cc1	7	-11	-1	2
O=C(CCCc1c[nH]c2ccccc12)NCC1COc2ccccc2O1 (stereo not given)	2	52*	-12	0
Nc1ccc2nc[nH]c2c1	-1	14	24	49*
Nc1ccc(S(=O)(=O)c2cc(O)c3ccccc3c2O)cc1	.	.	71*	.
COc1nccnc1NS(=O)(=O)c1ccc(NC(=S)NC(=O)c2ccccc2)cc1	-1	52*	4	-1
CN1CCN(c2ccccc2NC(=O)c2cccc([N+](=O)[O-])c2)CC1	-1	35	-1	1
FC(F)(F)c1ccc(Nc2nnnc3ccccc23)cc1	2	19	-9	-2
Cc1ccccc1-c1ccc2c(c1)[C@@H]1C[C@H]3[C@@H](CN1CC2)[C@H](C)OC(C1CCCCC1)N3C (stereo not given in full)	.	.	-3	.
Cc1ccccc1N1C(=O)C2CCCN2C1=S (stereo not given)	.	.	-1	.
O=C(CSc1ncnc2c1nnn2Cc1ccc(F)cc1)NCC1CCCO1 (stereo not given)	2	14	-6	39*
O=C1C2C3C=CC(C3)C2C(=O)N1CNc1ccc(O)cc1 (stereo not given)	.	46	.	62*
CNC(=S)N/N=C(\C)c1ccc(C(C)(C)C)cc1	1	60*	-2	0
O=C(Cn1nc(C(F)F)cc1C1CC1)N1CCCC1	0	59*	3	1
CNc1ccccc1C(C)(C)c1cn(-c2ccc([N+](=O)[O-])cc2)nn1	-2	53*	-10	.
COc1ccc(NC(=O)Cn2nc(C(=O)O)c3ccccc3c2=O)cc1Cl	-3	12	22	0

Assay outcomes (PubChem BioAssay)
